# Where “and” joins values, the source holds several entries; their conditions need not be identical. Equal values may be shown once. The source holds several records for some structures; these can differ, active in one and inactive in another. Calls of active or inactive are those of the source. Unless noted, the rule behind the calls is not given here.
# Columns and labels:
# [1] = tested on: Wnt5a (protein binding on small-molecule microarray); assay: small molecules binding Wnt5a protein – biophysical, small-molecule microarray, 635/667 nm fluorescence, primary screen (AID 1142); settings: 635 nm fluorescence, higher = more signal;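 note: fluorescence read at 667 nm with signal to noise per printed feature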
# [2] = ATP-based viability of Huh7 replicon cells – cell-based, CellTiter-Glo luminescence, basal, 48 h, cytotoxicity control for HCV replication inhibitor project, primary screen (AID 1143); settings: higher = more signal, called active from +8 up or from −8 down;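 note: Huh7 hepatoma cells carrying a hepatitis C replication reporter with no stimulus; test concentration not given here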
# [3] = Pseudomonas biofilm growth suppression – PAO1 strain, BacTiter-Glo luminescence, LB-PBS, primary screen (AID 1144); settings: P. aeruginosa PAO1 biofilm, 12 h, higher = more signal
# [4] = basal CRE-LacZ reporter activity in PC12 – cell-based, unstimulated, primary screen (AID 1145); settings: no forskolin, luminescence, 4.5 h, higher = more signal, called active from +8 up or from −8 down
# [5] = forskolin-driven CRE-LacZ activity in PC12 – cell-based, CRE-LacZ reporter, forskolin-stimulated, primary screen (AID 1146); settings: luminescence, 4.5 h, higher = more signal, called active from +8 up or from −8 down;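 note: PC12 cells with 6xCRE LacZ reporter stimulated by forskolin 10 µM; beta-galactosidase reporter signal reflecting CREB driven transcription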
# [6] = target: Streptavidin (Streptomyces avidinii) (UniProt P22629); assay: compounds binding control protein streptavidin – biophysical, small-molecule microarray, 635/667 nm fluorescence, artefact control for SMM compound annotation, primary screen (AID 1147); settings: higher = more signal;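 note: signal reflects streptavidin binding to arrayed compounds as a control protein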
# [7] = probe aInhba binding on compound microarray – biochemical, small-molecule microarray, 635/667 nm fluorescence, primary screen (AID 1148); settings: higher = more signal;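 note: score merges 667nm spot fluorescence with signal-to-noise for antibody binding to printed compounds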
# Torsin-1A (Homo sapiens) [8] = target: Torsin-1A (Homo sapiens) (UniProt O14656); assay: TOR1A wild-type binding on microarray – cell lysate, small-molecule microarray, lysate, 635/667 nm, primary screen (AID 1149); settings: COS7 hTOR1A-WT lysate, 635 nm fluorescence, higher = more signal
# Torsin-1A (Homo sapiens) [9] = target: Torsin-1A (Homo sapiens) (UniProt O14656); assay: torsin A mutant lysate binding on microarrays – cell lysate, small-molecule microarray, COS7 lysate, 635/667 nm fluorescence, primary screen (AID 1150); settings: COS7 hTOR1A mutant lysate, 635 nm fluorescence, higher = more signal;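 note: score pools 667 nm emission and signal to noise measuring lysate protein binding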
# [10] = tested on: Sonic hedgehog protein (Shh); assay: Sonic hedgehog microarray binding compounds – biochemical, small-molecule microarray, 635/667 nm fluorescence, primary screen (AID 1151); settings: 635 nm fluorescence, higher = more signal;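 note: Shh protein binding to compounds spotted on small-molecule microarray slides; score combines spot fluorescence intensity with signal-to-noise across triplicate slides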
# [11] = optical density shifts of acrAB sulA E. coli – strain DRC41, OD650, 48 h, E. coli filamentation inducer project, primary screen (AID 1152); settings: higher = more signal, called active from +8 up or from −8 down;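 note: E. coli MC1000 strain DRC41 lacking acrAB efflux pump and sulA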
# [12] = probe aLefty1 binding on compound microarray – biochemical, small-molecule microarray, 635/667 nm fluorescence, primary screen (AID 1153); settings: higher = more signal;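 note: score merges spot fluorescence with signal-to-noise ratio from the scanned slide images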
# [13] = plasmodial surface anion channel blockers, osmotic lysis – cell-based, P. falciparum Indochina, OD700, 1 h, primary screen (AID 1154); settings: P. falciparum Indochina infected RBC osmotic lysis, higher = more signal, called active from +8 up or from −8 down
# [14] = plasmodial surface anion channel blockers, osmotic lysis – cell-based, P. falciparum Indochina, OD700, 2 h, primary screen (AID 1155);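 note: lysis reports solute entry through the parasite surface anion channel PSAC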; settings: P. falciparum Indochina infected erythrocytes, higher = more signal, called active from +8 up or from −8 down
# [15] = changes in parasitized red cell lysis, either direction – P. falciparum Indochina, OD700, 3 h, PSAC antagonist project, primary screen (AID 1156); settings: P. falciparum-infected erythrocytes, osmotic lysis, higher = more signal, called active from +8 up or from −8 down
# [16] = plasmodial surface anion channel blockers, osmotic lysis – cell-based, P. falciparum Indochina, OD700, 18 h, primary screen (AID 1157); settings: P. falciparum Indochina infected erythrocytes, osmotic lysis OD700, 18 h; higher = more signal, called active from +8 up or from −8 down
# [17] = S6 kinase pathway phospho-S6 level changes – cell-based, A549, cytoblot, luminescence, serum-stimulated, primary screen (AID 1158); settings: 5 h, higher = more signal;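 note: serum-stimulated A549 lung adenocarcinoma cells; signal is phosphorylated S6 detected by cytoblot immunostaining with HRP secondary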
# [18] = target: NADPH oxidase 2 (Homo sapiens) (UniProt P04839); assay: compounds shifting NOX2 Amplex Red fluorescence – cell-based, HEK293-NOX2, PMA-stimulated, NOX inhibitor project, primary screen (AID 1159); settings: 45 min, higher = more signal, called active from +8 up or from −8 down; note: test concentration not given here
# [19] = target: NADPH oxidase 4 (Homo sapiens) (UniProt Q9NPH5); assay: compounds shifting NOX4 Amplex Red fluorescence – cell-based, HEK293-NOX4, tetracycline-induced, NOX inhibitor project, primary screen (AID 1160); settings: HEK293-NOX4, Amplex Red H2O2 fluorescence, 45 min; higher = more signal, called active from +8 up or from −8 down
# [20] = target: NADPH oxidase 5 (Homo sapiens) (UniProt Q96PH1); assay: compounds shifting NOX5 Amplex Red fluorescence – cell-based, HEK293-NOX5, NOX inhibitor project, primary screen (AID 1161); settings: HEK293-NOX5, ionomycin, 45 min, higher = more signal
# Chain of NADPH oxidase 5 (Homo sapiens) (Q96PH1 whole entry, looked up): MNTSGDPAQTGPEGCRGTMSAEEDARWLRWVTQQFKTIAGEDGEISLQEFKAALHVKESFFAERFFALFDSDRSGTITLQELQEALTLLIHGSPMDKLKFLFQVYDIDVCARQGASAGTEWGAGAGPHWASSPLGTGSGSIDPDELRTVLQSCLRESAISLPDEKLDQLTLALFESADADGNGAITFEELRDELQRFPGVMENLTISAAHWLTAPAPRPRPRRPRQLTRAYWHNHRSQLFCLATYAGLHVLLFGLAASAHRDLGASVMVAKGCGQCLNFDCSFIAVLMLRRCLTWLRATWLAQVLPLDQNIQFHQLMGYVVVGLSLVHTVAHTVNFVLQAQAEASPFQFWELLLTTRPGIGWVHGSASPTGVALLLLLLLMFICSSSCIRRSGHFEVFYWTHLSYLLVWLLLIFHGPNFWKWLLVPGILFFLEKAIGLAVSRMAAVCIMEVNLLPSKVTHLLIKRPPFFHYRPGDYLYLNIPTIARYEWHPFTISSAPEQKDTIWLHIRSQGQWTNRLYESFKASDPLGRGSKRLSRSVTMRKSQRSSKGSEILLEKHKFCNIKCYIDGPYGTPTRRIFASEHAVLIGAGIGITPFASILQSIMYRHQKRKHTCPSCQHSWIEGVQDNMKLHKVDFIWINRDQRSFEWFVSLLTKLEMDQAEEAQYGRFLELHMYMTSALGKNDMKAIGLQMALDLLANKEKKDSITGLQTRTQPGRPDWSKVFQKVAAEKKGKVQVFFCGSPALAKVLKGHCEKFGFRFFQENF
# Chain of NADPH oxidase 2 (Homo sapiens) (P04839 whole entry, looked up): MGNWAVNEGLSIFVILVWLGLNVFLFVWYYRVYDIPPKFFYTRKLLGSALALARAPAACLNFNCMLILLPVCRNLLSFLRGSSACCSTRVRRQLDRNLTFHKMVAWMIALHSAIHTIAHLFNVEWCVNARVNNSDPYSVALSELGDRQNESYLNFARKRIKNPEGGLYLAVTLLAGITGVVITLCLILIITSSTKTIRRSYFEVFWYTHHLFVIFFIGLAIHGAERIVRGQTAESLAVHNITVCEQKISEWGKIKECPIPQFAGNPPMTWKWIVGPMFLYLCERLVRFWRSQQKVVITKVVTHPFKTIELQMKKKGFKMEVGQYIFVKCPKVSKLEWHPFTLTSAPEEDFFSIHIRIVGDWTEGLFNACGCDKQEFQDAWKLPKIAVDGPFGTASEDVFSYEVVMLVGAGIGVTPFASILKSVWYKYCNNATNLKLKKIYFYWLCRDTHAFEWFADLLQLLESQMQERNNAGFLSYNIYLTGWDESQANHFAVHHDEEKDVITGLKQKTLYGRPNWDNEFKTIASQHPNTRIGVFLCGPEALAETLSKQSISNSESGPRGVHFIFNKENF
# Chain of Torsin-1A (Homo sapiens) (O14656 whole entry, looked up): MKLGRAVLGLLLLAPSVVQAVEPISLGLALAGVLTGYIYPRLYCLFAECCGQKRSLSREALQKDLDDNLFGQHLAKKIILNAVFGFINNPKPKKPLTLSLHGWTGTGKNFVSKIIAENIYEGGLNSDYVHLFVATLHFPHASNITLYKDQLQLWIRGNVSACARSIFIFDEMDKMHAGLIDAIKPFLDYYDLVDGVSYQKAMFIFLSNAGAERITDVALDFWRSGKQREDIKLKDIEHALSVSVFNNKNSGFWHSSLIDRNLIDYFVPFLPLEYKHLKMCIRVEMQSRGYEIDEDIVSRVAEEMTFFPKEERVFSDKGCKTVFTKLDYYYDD
# Chain of Streptavidin (Streptomyces avidinii) (P22629 whole entry, looked up): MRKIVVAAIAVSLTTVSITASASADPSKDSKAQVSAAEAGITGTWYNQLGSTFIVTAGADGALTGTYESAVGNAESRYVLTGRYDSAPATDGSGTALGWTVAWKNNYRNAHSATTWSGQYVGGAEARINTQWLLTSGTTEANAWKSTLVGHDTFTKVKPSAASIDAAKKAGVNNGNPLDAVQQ
# Chain of NADPH oxidase 4 (Homo sapiens) (Q9NPH5 whole entry, looked up): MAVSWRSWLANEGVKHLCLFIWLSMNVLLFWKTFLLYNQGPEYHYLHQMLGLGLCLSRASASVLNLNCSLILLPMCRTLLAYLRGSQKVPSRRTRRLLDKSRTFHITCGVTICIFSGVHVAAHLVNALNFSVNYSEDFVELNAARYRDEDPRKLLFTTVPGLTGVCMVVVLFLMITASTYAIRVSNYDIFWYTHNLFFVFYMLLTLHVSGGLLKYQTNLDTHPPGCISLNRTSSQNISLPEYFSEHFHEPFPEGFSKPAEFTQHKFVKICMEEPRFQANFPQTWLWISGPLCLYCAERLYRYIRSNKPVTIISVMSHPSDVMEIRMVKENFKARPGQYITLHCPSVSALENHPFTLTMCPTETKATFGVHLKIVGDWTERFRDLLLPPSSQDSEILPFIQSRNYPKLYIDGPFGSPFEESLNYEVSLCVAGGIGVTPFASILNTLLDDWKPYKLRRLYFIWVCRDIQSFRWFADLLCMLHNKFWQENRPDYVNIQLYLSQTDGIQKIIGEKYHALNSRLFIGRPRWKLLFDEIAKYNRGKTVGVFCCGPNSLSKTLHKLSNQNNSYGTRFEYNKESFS
Compound,composite z-score [1],z-score [2],z-score [3],z-score [4],z-score [5],composite z-score [6],composite z-score [7],composite z-score (Torsin-1A (Homo sapiens) [8]),composite z-score (Torsin-1A (Homo sapiens) [9]),composite z-score [10],z-score [11],composite z-score [12],z-score [13],z-score [14],z-score [15],z-score [16],z-score [17],z-score [18],z-score [19],z-score [20]
CC[C@@H]1C(Sc2ccccc2)C(C(=O)O)[C@H](c2ccc(C)cc2)N1S(=O)(=O)c1ccc(C)cc1 (stereo not given in full),0.142 and 0.0997,-0.318 (inactive) and -2.15 (inactive),0.281 (inactive) and 0.139 (inactive),-0.574 (inactive) and -0.415 (inactive),-0.0531 (inactive) and -0.545 (inactive),1.46 and 1.59,-0.025 and -0.0736,1.19 and 0.429,1.5 and -0.0197,0.801 and -0.436,-1.08 (inactive) and -0.135 (inactive),0.417 and -0.214,0.519 (inactive) and -0.178 (inactive),0.677 (inactive) and -0.514 (inactive),-0.0111 (inactive) and -0.657 (inactive),0.683 (inactive) and -2.21 (inactive),-0.473 and 0.388,0.668 (inactive) and 0.333 (inactive),0.464 (inactive) and 0.356 (inactive),2.07 and 0.173
C=CCN(CCCCC)C(=O)C(c1cccs1)N(C(=O)/C=C\C(=O)O)c1ccc(CCO)cc1 (stereo not given),-0.909 and -0.947,0.162 (inactive) and 0.193 (inactive),0.0224 (inactive) and -0.188 (inactive),0.459 (inactive) and 0.597 (inactive),-0.343 (inactive) and -0.244 (inactive),-1.72 and -1.16,-0.331 and -0.0021,-2.38 and -1.69,-1.96 and -1.51,-0.975 and -0.587,0.539 (inactive) and 0.137 (inactive),-0.147 and -0.15,0.0722 (inactive) and -0.629 (inactive),0.181 (inactive) and -0.255 (inactive),-0.533 (inactive) and -0.741 (inactive),0.0113 (inactive) and 0.0094 (inactive),0.0901 and -0.111,0.259 (inactive) and -0.0131 (inactive),-0.6 (inactive) and -0.665 (inactive),0.614 and 0.19
CC(C)OC(=O)C=C1C[C@@H](c2cccc(C(F)(F)F)c2)O[C@@H](c2cccc(C(F)(F)F)c2)O1,0.0895 and -0.51,-0.53 (inactive) and -2.72 (inactive),-0.539 (inactive) and 0.216 (inactive),-0.284 (inactive) and 0.379 (inactive),-0.126 (inactive) and 1.11 (inactive),0.0863 and 0.0717,-0.0313 and -0.2,0.704 and 2.6,1.17 and 0.366,-0.0088 and -0.758,-0.599 (inactive) and -0.778 (inactive),-0.0518 and -0.371,2.3 (inactive),0.707 (inactive) and 1.02 (inactive),0.192 (inactive) and -0.365 (inactive),0.613 (inactive) and 0.561 (inactive),0.156 and -0.463,-0.112 (inactive) and 0.194 (inactive),-1.2 (inactive) and -0.65 (inactive),-1.3 and -0.324
C=CCN(Cc1ccccc1)C(=O)C(c1cccs1)N(C(=O)/C=C\C(=O)O)c1ccc(CCO)cc1 (stereo not given),-1.26 and -0.913,0.735 (inactive) and 0.129 (inactive),-0.732 (inactive) and -1.02 (inactive),-0.0778 (inactive) and -0.0656 (inactive),0.0736 (inactive) and -0.183 (inactive),-1.73 and -2.16,-0.135 and -0.346,-2.97 and -2.57,-2.1 and -2.38,-1.14 and -0.843,0.906 (inactive) and 0.383 (inactive),-0.0449 and -0.314,0.149 (inactive) and -0.674 (inactive),-0.36 (inactive) and 0.526 (inactive),0.0823 (inactive) and -0.0781 (inactive),0.283 (inactive) and 0.306 (inactive),1.84 and 0.284,-0.228 (inactive) and -0.269 (inactive),-0.353 (inactive) and -0.512 (inactive),-0.0714 and -0.0433
COC(=O)[C@@]1(Cc2ccccc2)[C@H]2c3cc(C(=O)N(C)C)n(Cc4ccc(C)c(F)c4F)c3C[C@H]2CN1C(=O)c1ccccc1,0.0409 and 1.51,-4.98 (inactive) and -3.53 (inactive),-0.796 (inactive) and 0.655 (inactive),31.5 (active) and 0.972 (inactive),202 (active) and 0.38 (inactive),0.367 and 1.93,0.122 and 0.787,0.399 and 0.7,0.272 and 0.365,-0.678 and -0.165,-1.18 (inactive) and -1.91 (inactive),0.476 and 0.712,2.54 (inactive) and 4.12 (inactive),-0.6 (inactive) and 1.2 (inactive),0.425 (inactive) and 0.306 (inactive),-1.34 (inactive) and 1.21 (inactive),1.16 and 0.782,-3.14 (inactive) and 0.452 (inactive),-4.83 (inactive) and -1.66 (inactive),-5.5 and -1.88
C=CCN(CCCCC)C(=O)C1N(c2ccc(CCO)cc2)C(=O)C2C(C(=O)O)C3C=CC21O3 (stereo not given),-0.479 and -0.327,-0.641 (inactive) and -0.552 (inactive),0.839 (inactive) and 0.128 (inactive),-0.48 (inactive) and -0.619 (inactive),0.589 (inactive) and -0.601 (inactive),-1.64 and -1.36,-0.206 and 0.789,-1.94 and -0.448,0.101 and -1.53,-0.568 and 2.02,-0.202 (inactive) and 0.216 (inactive),-0.0099 and 0.0736,1.47 (inactive) and 1.68 (inactive),0.351 (inactive) and 0.438 (inactive),-0.148 (inactive) and -0.54 (inactive),0.0385 (inactive) and 0.356 (inactive),1.15 and 0.435,1.21 (inactive) and 0.745 (inactive),0.564 (inactive) and 0.124 (inactive),0.698 and 0.836

# Source: PubChem BioAssay
